Bioassay records (PubChem BioAssay)
In the library only some 1.2% were active in any assay of this set; here they are far more common.
HIF activator = HIF pathway transcriptional activation; activation, % at 7.5 µM (by protocol); actives 0.32% (n = 300,000); U2OS HRE-luciferase reporter, luminescence; normalized: DMSO 0%, desferrioxamine 100%; AID 1910;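 active = mean activation of at least 10% of the iron chelator positive control signal, with at least half of replicates also reaching 10%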
LANA-H2B inh = blocks KSHV LANA binding to histone H2A/H2B; AID 2629; actives 0.6% (n = 320,000); inhibition, % (concentration not given with the values); Q9QR71; cell-free LANA-H2A/H2B peptide, fluorescence polarization; in the data active = inhibition mostly above about 10%, no sharp cut-off; inactive = mostly below about 6.7%
CR mimetic SO = caloric restriction mimetics inhibiting age-related superoxide in yeast; S. cerevisiae aged cells, superoxide DHE fluorescence; stronger effect = lower value; superoxide response (% of plate mean), % at 10 µM; actives 0.18% (n = 330,000);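 active = superoxide response under a set limit, about three screen SD below normal, cut at about 65% in these data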;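 also: yeast aged for seven days with compound at 30 °C before DHE staining; 100% = average MFI of all compound-treated wells on the plate with controls excluded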
HDAC3 inh = inhibitors of human histone deacetylase 3; O15379; recombinant HDAC3, fluorogenic peptide/trypsin coupled, fluorescence; inhibition, % at 8.3 µM; actives 0.15% (n = 320,000); AID 2718; in the data active = inhibition above about 26%, passing the limit was not always enough
Target sequence (O15379 whole entry, looked up): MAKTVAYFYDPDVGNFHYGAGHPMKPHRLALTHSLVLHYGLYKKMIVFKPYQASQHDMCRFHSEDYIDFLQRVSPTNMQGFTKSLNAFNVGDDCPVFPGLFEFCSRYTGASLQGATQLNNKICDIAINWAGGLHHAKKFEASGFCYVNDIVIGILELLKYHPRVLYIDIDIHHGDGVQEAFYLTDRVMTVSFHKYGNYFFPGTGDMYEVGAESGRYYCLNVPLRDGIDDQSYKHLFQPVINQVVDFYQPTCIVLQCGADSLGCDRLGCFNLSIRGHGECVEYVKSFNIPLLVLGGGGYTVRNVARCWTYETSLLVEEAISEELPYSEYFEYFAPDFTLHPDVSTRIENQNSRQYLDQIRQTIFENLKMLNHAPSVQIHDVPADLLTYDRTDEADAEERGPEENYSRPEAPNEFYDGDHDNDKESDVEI
An asterisk follows results filed as active; nt = no result shown; + = active, no number.

SMILES	HIF activator	LANA-H2B inh	CR mimetic SO	HDAC3 inh
CCCCN(C(=O)C1CC(=O)N(c2ccc3c(c2)OCCO3)C1)c1c(N)n(CCCC)c(=O)[nH]c1=O (stereo unspecified)	0	25*	79	3
C#CCOCCOCCOCCNc1nc(N2CCN(C(=O)[C@H]([C@@H](C)CC)n3cc([C@@H](N)CO)nn3)CC2)nc(N2CCN(C(=O)[C@H](Cc3cc4ccccc4[nH]3)n3cc([C@@H](N)Cc4ccc(O)cc4)nn3)CC2)n1	0	-2	103	11
O=C(OCCOc1ccccc1)c1n[nH]c2ccccc12	2	16	112	-7
Oc1ccccc1N1CCN(C(=S)Nc2ccc(SC(F)F)cc2)CC1	0	23*	109	7
COc1ccc(OC)c(NC(=O)C2CC(/C=C/c3ccccc3)=NO2)c1 (stereo unspecified)	-23	-3	112	5
COc1ccccc1C(=O)Nc1nnc(S(=O)(=O)N(C)Cc2ccccc2)s1	0	-4	102	5
COc1ccc(C2CC(=O)N3CN(c4ccc(C)c(Cl)c4)CSC3=C2C#N)cc1OC (stereo unspecified)	1	-4	90	43*
O=C(CCn1cnnn1)N1CCCC(Nc2ccc(F)cc2)C1 (stereo unspecified)	0	0	100	-3
Cc1ccn2cc(-c3ccc(O)c(O)c3)nc2c1	30*	0	93	nt
COc1ccc(/C=C2\C(=O)NCC(=O)N2C)cc1	0	14*	98	-4
CCOc1ccc(N2CC(C(=O)Nc3nnc(Cc4ccc(OC)cc4)s3)CC2=O)cc1 (stereo unspecified)	0	16	105	-1
CCOc1cccc(-c2nnc(SCC(=O)Nc3cc(OC)cc(OC)c3)n2N)c1	-1	-1	116	-7
O=C1C=C(NCCOC23CC4CC(CC(C4)C2)C3)C2(CCCCC2)O1	0	1	92	-4
C=CCC[C@@H](Cc1ccc(F)cc1)C(=O)OC[C@@H](NC(=O)[C@H](CC=C)CC(=O)N(CCO)Cc1ccccc1)c1ccccc1	nt	5	92	7
CCCN(CCC)Cc1c(C(=O)N/N=C/c2c[nH]c3ccccc23)nnn1-c1nonc1N	0	7	101	32*
Cc1cc(-c2nn(-c3ccccc3F)cc2CN2CCC(O)CC2)c(C)s1	0	34*	96	-3
Cc1cccc(-c2nsc(SCC(=O)c3ccc(Cl)cc3)n2)c1	228*	3	101	1
C=CCn1c(SCc2c(C)noc2C)nc2sc(C)c(C)c2c1=O	1	56*	92	-4
O=S1(=O)CCOC(CO)CN1Cc1ccc(Cl)c(Cl)c1 (stereo unspecified)	nt	nt	108	nt
COc1ccc(N=Cc2nc(-c3ccccc3)oc2OC(C)=O)cc1	2	0	98	38*
CC(C)C(=O)NC(c1ccccc1)c1cc([N+](=O)[O-])c2cccnc2c1O (stereo unspecified)	2	-2	111	1
O=C(O)c1ccc2cc(-c3ccccc3)[nH]c2c1	20*	0	121	-121
O=C1c2ccccc2C(=O)N1Nc1ccc([N+](=O)[O-])cc1[N+](=O)[O-]	-23	1	101	0
COc1ccc(C(=O)NC(CCSC)C(=O)N2CCCCCC2)cc1 (stereo unspecified)	-1	31*	111	0
CCN(CC)S(=O)(=O)c1ccc(C(=O)OCCN2C(=O)c3cccc4c(N5CCOCC5)ccc(c34)C2=O)cc1	0	27*	104	-1
SMILES	HIF activator	LANA-H2B inh	CR mimetic SO	HDAC3 inh
NC(=O)c1ccc(N=Cc2ccc([N+](=O)[O-])s2)cc1	nt	17*	84	8
CCCn1nc(NC(=O)c2cccs2)c2cc3ccccc3nc21	0	0	99	-5
Cc1cc(C)cc(NC(=O)N2CCCN(c3ncccc3[N+](=O)[O-])CC2)c1	-1	14*	92	-4
Cc1ccc(/C=N/NC(=O)CN2CCN(Cc3ccccc3Cl)CC2)o1	143*	-2	81	-1
O=S(=O)(NC(=S)NC1CCCCC1)c1ccccc1	0	10*	105	0
O=C(O)CN1C(=O)COc2ccc(S(=O)(=O)N3CCCCCC3)cc21	0	-1	97	-2
COc1ccc(N/N=C(/N=Nc2nc(C)cc(=O)[nH]2)c2ccccc2)cc1	143*	3	91	0
CCOc1cccc2sc(NC(=O)CCS(=O)(=O)c3ccccc3)nc12	-1	-3	106	-4
COc1ccc2ccccc2c1/C=N/NC(=O)c1sc(N)c(C#N)c1C	-1	+	111	-2
CCC1Oc2ccccc2N(CC(=O)NCCc2ccc(OC)c(OC)c2)C1=O (stereo unspecified)	1	20	91	1
O=C(COC(=O)Cc1cccc(C(F)(F)F)c1)Nc1ccc2c(c1)OCCO2	0	146*	96	5
Cc1cc(SCC(=O)N/N=C/c2ccc(O)cc2O)c(C)cc1Br	39*	1	96	11
C=CCn1c(SCC(=O)Nc2ccc(-c3nc4ccc(C)cc4s3)cc2)nnc1-c1ccccc1	1	159*	90	-11
